This is an account of results in PubChem BioAssay (EPA / NIEHS).

Molecules are shown by their SMILES. Results filed as inconclusive are left out. The source holds several records for some structures; these can differ, active in one and inactive in another. Active and inactive are the calls of the source. Rule for the calls, unless noted: active = hit-call score of the fitted dose curve at least 0.9, where 1 is the maximum; inactive = score below 0.9.

The nature of assay [1]: CCTE_Shafer_MEA_dev_firing_rate_mean: CCTE's Neural Network Formation Assay for Mean Firing Rate, Shafer Lab (AID 2284031).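 For AC50: curve fitted for loss of firing so AC50 reflects decreased mean firing rate.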 The procedure, abridged:
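Spike frequency (spikes/recording length, averaged over active electrodes) was recorded on days 5, 7, 9 and 12 and collapsed to AUC; rat cortical cultures received compound continuously over 12 days of network development.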

Assay [2] in a line: CCTE_Shafer_MEA_dev_per_burst_spike_percent: CCTE's Neural Network Formation Assay for Percent of Spikes in a Burst, Shafer Lab (AID 2284032).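 For AC50: fitted as a decrease in burst spike percentage below DMSO baseline.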 The essentials:
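Value is trapezoidal AUC over recordings on days 5, 7, 9 and 12 of the well-mean fraction of spikes falling in single-electrode bursts; rat cortical cultures exposed continuously from plating, treatment renewed DIV 5 and 9, fitted downward against DMSO.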

A short description of assay [3]: CCTE_Shafer_MEA_dev_active_electrodes_number: CCTE's Neural Network Formation Assay for Number of Active Electrodes, Shafer Lab (AID 2284040; active = hit-call score of the fitted dose curve at least 0.9, where 1 is the maximum;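 for AC50: potency for loss of active electrodes versus DMSO so lower counts are hits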). The procedure, abridged: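 Counts electrodes per well firing at least 5 spikes/min, recorded on days 5, 7, 9 and 12 in rat cortical cultures dosed continuously from plating (treatment refreshed DIV 5, 9). Value is the area under the curve over recordings, fitted downward relative to DMSO.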

A short description of assay [4]: CCTE_Shafer_MEA_dev_burst_rate: CCTE's Neural Network Formation Assay for Burst Rate, Shafer Lab (AID 2284042).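 For AC50: potency for loss of burst rate below DMSO control.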 The essentials: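 Exposure ran continuously over 12 days of network development in rat cortical cultures, with compound refreshed during full media changes on DIV 5 and 9. Single-electrode bursts per recording time, well-mean over active electrodes, trapezoidal AUC across days 5–12, fitted downward relative to DMSO.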

Assay [5] is described as follows: CCTE_Shafer_MEA_dev_bursting_electrodes_number: CCTE's Neural Network Formation Assay for Number of Bursting Electrodes, Shafer Lab (AID 2284043; active = hit-call score of the fitted dose curve at least 0.9, where 1 is the maximum;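 for AC50: potency is for loss of bursting electrodes relative to DMSO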). The essentials:
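Counted: electrodes with burst rate ≥1 per 2 min in each well. Cells: primary rat cortex, 1.5 x 10^5/well, on 16-electrode MEA wells. Exposure: DIV 0–12, compound renewed DIV 5 and 9. Recording days 5, 7, 9, 12; AUC vs DMSO baseline.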

The nature of assay [6]: CCTE_Shafer_MEA_dev_per_burst_interspike_interval: CCTE's Neural Network Formation Assay for Burst Interspike Interval, Shafer Lab (AID 2284044).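 For AC50: potency for a decrease of within-burst interspike interval below DMSO level.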 The essentials: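 Neurons from rat cortex plated onto PEI-coated MEA wells with laminin […] at 1.5 x 10^5 cells/well, then treated from day 0. Media and compound fully replaced on DIV 5 and 9. Extracellular spontaneous firing recorded four times; interspike interval per burst summarised as AUC.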

A short description of assay [7]: CCTE_Shafer_MEA_dev_burst_duration_mean: CCTE's Neural Network Formation Assay for Mean Burst Duration, Shafer Lab (AID 2284045).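 For AC50: curve fitted for loss meaning shorter burst duration than DMSO.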 The procedure, abridged: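 Network-formation assay in primary rat cortical neurons; treatment spans twelve days of development. Mean burst duration per well is integrated by trapezoidal AUC and fitted in the loss-of-signal direction against DMSO baseline.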

Assay [8] can be described thus: CCTE_Shafer_MEA_dev_interburst_interval_mean: CCTE's Neural Network Formation Assay for Mean Interburst Interval, Shafer Lab (AID 2284046).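 Note: well-mean interburst interval of bursting electrodes as AUC over four recording days; curve fitted for decrease in interburst interval relative to DMSO.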 The procedure, abridged:
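Primary rat cortical neurons on PEI-coated 48-well MEA plates (laminin added with cells at plating) (16 electrodes/well), exposed from plating day 0 with renewal at DIV 5 and 9. Mean inter-burst interval averaged over bursting electrodes, AUC across days 5, 7, 9, 12; DMSO baseline.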

The nature of assay [9]: CCTE_Shafer_MEA_dev_inter_network_spike_interval_mean: CCTE's Neural Network Formation Assay for Mean Inter-network Spike Interval, Shafer Lab (AID 2284047). The procedure, abridged:
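Mean time between consecutive network-spike peaks, recorded extracellularly (adaptive spike detection) on DIV 5, 7, 9 and 12, summarized as trapezoidal AUC. Rat cortical cultures on MEAs dosed continuously days 0–12, re-dosed at feeds; loss-of-signal fit relative to DMSO.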

Assay [10] can be described thus: CCTE_Shafer_MEA_dev_network_spike_number: CCTE's Neural Network Formation Assay for Number of Network Spikes, Shafer Lab (AID 2284048).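 For AC50: fit as a loss of signal meaning fewer network spikes than DMSO.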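 Note: synchronized bursts across electrodes counted on days 5 7 9 12 and integrated as AUC.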 The procedure, abridged:
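Extracellular recordings from 16-electrode wells track network formation in rat cortical cultures under continuous treatment from plating. The endpoint is network spike number, expressed as AUC across DIV 5–12 relative to DMSO vehicle.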

The nature of assay [11]: CCTE_Shafer_MEA_dev_network_spike_peak: CCTE's Neural Network Formation Assay for Mean Number of Electrodes in Network Spike, Shafer Lab (AID 2284049).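 For AC50: fitted for loss of signal meaning fewer electrodes in network spikes than DMSO.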 The essentials: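 Continuous 12-day exposure of rat cortical cultures, starting at plating, on MEA plates. Endpoint: electrodes participating in network-spike peaks, AUC across DIV 5–12, DMSO as negative control.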
Assay [12] can be described thus: CCTE_Shafer_MEA_dev_spike_duration_mean: CCTE's Neural Network Formation Assay for Mean Spike Duration, Shafer Lab (AID 2284051).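 For AC50: potency for a decrease in mean network spike duration versus DMSO.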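 Note: mean network spike duration pooled as area under curve over DIV 5 to 12 recordings.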 The essentials:
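Spontaneous activity was recorded on days 5, 7, 9 and 12 from rat cortical cultures grown on microelectrode arrays and dosed continuously from day 0, with media and compound renewed after the DIV 5 and 9 recordings. Network-spike duration was collapsed by area under the curve.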

The nature of assay [13]: CCTE_Shafer_MEA_dev_network_spike_duration_std: CCTE's Neural Network Formation Assay for Standard Deviation of Network Spike Duration, Shafer Lab (AID 2284052).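 Note: hits are decreases in network spike duration SD versus DMSO vehicle.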 The procedure, abridged: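 Network spike duration variability was collapsed across recordings on days 5, 7, 9 and 12 by trapezoidal area-under-curve and fitted downward against DMSO. Cultures were rat cortical neurons on PEI-coated MEA plates, dosed continuously from plating, refed with compound DIV 5/9.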

Assay [14] can be described thus: CCTE_Shafer_MEA_dev_per_network_spike_spike_number_mean: CCTE's Neural Network Formation Assay for Mean Number of Spikes in a Network Spike, Shafer Lab (AID 2284053). The essentials:
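Mean spike count within each network spike, taken in a 0.05 s window at its peak, was recorded on days 5, 7, 9 and 12 and integrated as trapezoidal area under the curve. Rat cortical cultures on MEA plates received continuous compound from day 0, refreshed at medium changes on DIV 5 and 9.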

Assay [15] deals with Estrogen receptor (Homo sapiens) (UniProt P03372). Description: CCTE_Deisenroth_AIME_384WELL_LUC_Active: CCTE's 384-well Estrogen Receptor Transactivation Assay with AIME metabolic competence (ERTA luciferase; metabolism positive), Deisenroth Lab (AID 2284030; active = hit-call score of the fitted dose curve at least 0.9, where 1 is the maximum). The essentials: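 AIME metabolism-positive mode: chemicals 0.002 - 200 uM, 2 h with alginate-bound PB/BNF-induced rat S9 → medium to VM7Luc4E2 ERTA, 24 h → luciferase. Positive fit vs 17beta-estradiol; n=4 typical.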

Assay [16] shares this target. Description: CCTE_Deisenroth_AIME_384WELL_LUC_Inactive: CCTE's 384-well Estrogen Receptor Transactivation Assay without AIME metabolic competence (ERTA luciferase; metabolism negative), Deisenroth Lab (AID 2284038; active = hit-call score of the fitted dose curve at least 0.9, where 1 is the maximum;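 note: hits raise estrogen receptor luciferase signal so potencies reflect agonists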). The procedure, abridged: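 VM7Luc4E2 ER transactivation, luciferase bioluminescence after 24 h, using medium pre-incubated 2 h with S9-free alginate microspheres. Concentrations 0.002–200 uM; gain of signal fitted relative to 17beta-estradiol.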

Another assay has as its system DIO2 (gene 1734). In words: CCTE_GLTED_hDIO2: CCTE's human Deiodinase 2 (DIO2) Inhibition Assay, Great Lakes Toxicology and Ecology Division (GLTED) Lab (AID 2284050; active = hit-call score of the fitted dose curve at least 0.9, where 1 is the maximum). The procedure, abridged:
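Iodide released by human deiodinase 2 over 3 h with test chemical, measured spectrophotometrically via Sandell-Kolthoff cerium/arsenic reaction. Run n=3; inhibition referenced to DMSO.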

Assay [17] can be described thus: CCTE_Deisenroth_AIME_384WELL_CTox_Active: Cytotoxicity Assessment (CTOX) in CCTE's 384-well Estrogen Receptor Transactivation Assay with AIME metabolic competence (metabolism positive), Deisenroth Lab (AID 2284037; active = hit-call score of the fitted dose curve at least 0.9, where 1 is the maximum;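 note: chemicals first conditioned 2 h by alginate-bound induced rat liver S9 before cells; activity means signal loss indicating cell death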). The procedure, abridged: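 VM7Luc4E2 breast cells received medium pre-incubated 2 h with chemical over alginate microspheres holding induced male Sprague Dawley rat liver S9; viability read 24 h later by protease-substrate fluorescence. Loss of signal, bidirectional fit, 0.002–200 uM.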

Assay [18] is described as follows: CCTE_Deisenroth_AIME_384WELL_CTox_Inactive: Cytotoxicity Assessment (CTOX) in CCTE's 384-well Estrogen Receptor Transactivation Assay without AIME metabolic competence (metabolism negative), Deisenroth Lab (AID 2284039; active = hit-call score of the fitted dose curve at least 0.9, where 1 is the maximum;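 note: cell viability via live-cell protease substrate cleaved to fluorescent probe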). The essentials: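 Fluorescent protease-substrate viability readout after 24 h exposure of VM7Luc4E2 cells to conditioned medium. Chemicals (0.002–200 uM) first sat 2 h over alginate-water beads, no S9. Data fitted bidirectionally, loss of signal meaning viability loss.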

Estrogen receptor (Homo sapiens), sequence (P03372 whole entry, looked up): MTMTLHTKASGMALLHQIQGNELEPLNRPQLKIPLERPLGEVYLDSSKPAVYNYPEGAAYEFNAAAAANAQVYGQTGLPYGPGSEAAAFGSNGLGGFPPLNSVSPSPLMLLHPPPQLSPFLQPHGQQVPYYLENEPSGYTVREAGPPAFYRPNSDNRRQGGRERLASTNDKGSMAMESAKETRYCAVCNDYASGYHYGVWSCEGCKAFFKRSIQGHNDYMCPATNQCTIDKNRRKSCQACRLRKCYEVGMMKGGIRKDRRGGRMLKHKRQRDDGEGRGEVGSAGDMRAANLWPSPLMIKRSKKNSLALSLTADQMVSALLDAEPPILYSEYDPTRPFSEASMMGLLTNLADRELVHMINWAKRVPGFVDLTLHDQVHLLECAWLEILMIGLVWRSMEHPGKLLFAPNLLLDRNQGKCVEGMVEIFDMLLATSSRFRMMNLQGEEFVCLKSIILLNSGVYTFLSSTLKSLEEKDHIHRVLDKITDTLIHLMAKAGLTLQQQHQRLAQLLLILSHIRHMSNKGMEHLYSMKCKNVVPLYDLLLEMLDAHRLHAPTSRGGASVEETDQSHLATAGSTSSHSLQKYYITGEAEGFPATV

Regarding `Nc1ncn([C@@H]2O[C@H](CO)[C@@H](O)[C@H]2O)c(=O)n1`, the AC50 in assay [1] is 3410 nM (active); in assay [3], 2130 nM (active); in assay [5], 1340 nM (active); in assay [6] it was 2400 nM (active); in assay [10], 2260 nM (active); in [11], 4180 nM (active). Also, the values for the concentration at half-maximal activity (AC50) in assay [12] and in assay [14] were 4170 nM (active) and 2560 nM (active), respectively. In addition, the call in assay [1], in [2], in assay [3], in assay [4], in [5] and in assay [6] was inactive. Moreover, the compound was classed as inactive in assay [7], in assay [8], in [9], in assay [10], in assay [11] and in [12]. For the same compound, the compound was called inactive in [13] and in assay [14].

With `O=S(=O)(O)c1ccccc1C=Cc1ccc(-c2ccc(C=Cc3ccccc3S(=O)(=O)O)cc2)cc1`, the compound was classed as inactive (in assay [15]; in [16]; with DIO2 (gene 1734)).

As to `CC/C=C\C/C=C\C/C=C\CCCCCCCC(=O)O`, the AC50 with DIO2 (gene 1734) is 21200 nM (active).

For the compound `COC(F)(F)C(F)(C(F)(F)F)C(F)(F)F`, the compound was classed as inactive in assay [1], in assay [2], in [3], in assay [4], in [5] and in assay [6]. The compound was classed as inactive in assay [7], in assay [8], in assay [9], in assay [10], in assay [11] and in [12]. Moreover, the result in assay [13] and in assay [14] was inactive.

With `CC1(C)S[C@@H]2[C@H](NC(=O)COc3ccccc3)C(=O)N2[C@H]1C(=O)O`, the call in [1], in [2], in assay [3], in assay [4], in assay [5] and in [6] was inactive. Besides, the result in assay [7], in assay [8], in assay [9], in [10], in assay [11] and in [12] was inactive. Moreover, the compound was classed as inactive in assay [13] and in [14].

`CN(C)c1ccc(C(=N)c2ccc(N(C)C)cc2)cc1`: the AC50 is 2670 nM (active) in assay [1]; 1920 nM (active) in assay [2]; 100000 nM (active) in assay [17]; 31100 nM (active) in assay [18]; 2890 nM (active) in assay [3]; 1710 nM (active) in assay [4]. Further, the AC50 in [5] was 2270 nM (active); in assay [6] it was 3430 nM (active); in assay [7], 4060 nM (active); in assay [8], 2950 nM (active); in [10], 1350 nM (active); in assay [11] it was 2880 nM (active). Besides, the AC50 in assay [12] is 2420 nM (active); in [13], 1730 nM (active); in [14], 2390 nM (active). Also, the result in assay [9] was inactive.

Take `CCCCCCCC/C=C\CCCCCCCC(=O)OCCO`: the AC50 in the assay on DIO2 (gene 1734) was 19500 nM (active).

As for `CCOC(F)(F)C(F)(F)C(F)(F)C(F)(F)F`, the compound was classed as inactive in assay [1], in [2], in assay [3], in [4], in assay [5] and in [6]. Also, the call in assay [7], in [8], in assay [9], in [10], in [11] and in assay [12] was inactive. Further, the call in assay [13] and in [14] was inactive.

Usually AC50 stands for the concentration at which the activity in the assay is half-maximal.
